Screens deposited in PubChem by National Center for Advancing Translational Sciences (NCATS).
HepG2 tox = HepG2 cytotoxicity, counter-screen for TGF-b inhibitors | 410,000 compounds, 0.76% hits | Potency, µM (series often up to 46.1 µM), hits mostly cytotoxic | AID 588856 | HepG2 CAGA-GFP viability, ATP luminescence, 18 h
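CellTiter-Glo luminescence gave cytotoxicity after 18 hours at 37 degrees C. The cells were HepG2 CAGA-GFP in 1% FBS DMEM, stimulated with 500 pg/mL TGF-beta after compound addition. %Activity was normalised to no-cell wells (complete cell-killing) and DMSO (no toxicity), and curves were fitted and classified.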
ATXN viability = viability counter-screen for ATXN expression inhibitors; S2 cells (HEK-293 line with an ATXN2-luciferase reporter) viability, CellTiter-Fluor protease fluorescence, 24 h; 400,000 compounds, 0.49% hits; AID 651635; Potency, µM (doses to about 56.7 µM), actives largely listed as cytotoxic; further: nearly all actives have a fitted effect of over 40% in size
D3 antag = D3 dopamine receptor (human) antagonism; P35462; D3R cells, DiscoveRx beta-arrestin luminescence, antagonist mode; active compounds read low; max response, negative = inhibition, %; 360,000 compounds, 2.5% hits; in the data active means max response below about -50%; inconclusive means no clear call, values can overlap the other calls
Target sequence (P35462 whole entry, looked up): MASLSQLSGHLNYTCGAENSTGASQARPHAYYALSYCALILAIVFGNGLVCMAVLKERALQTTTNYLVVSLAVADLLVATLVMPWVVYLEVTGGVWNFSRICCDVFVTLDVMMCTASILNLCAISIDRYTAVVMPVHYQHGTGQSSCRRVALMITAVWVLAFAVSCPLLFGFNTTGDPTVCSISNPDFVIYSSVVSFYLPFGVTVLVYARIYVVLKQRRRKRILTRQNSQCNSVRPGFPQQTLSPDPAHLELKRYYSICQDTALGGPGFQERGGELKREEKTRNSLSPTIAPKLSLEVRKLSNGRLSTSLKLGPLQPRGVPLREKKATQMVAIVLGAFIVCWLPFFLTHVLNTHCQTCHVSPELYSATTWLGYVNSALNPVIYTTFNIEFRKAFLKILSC
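Cells expressing the human receptor were seeded at 1500 cells/well, incubated overnight at 37 degrees C in 5% CO2, then exposed to library compounds with dopamine controls for 90 minutes at 37 degrees C before luminescent detection.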
ATXN2 expr inh = reduces ATXN2 reporter expression in HEK-293 cells; Potency, µM (highest dose often 57 µM), usual class: inhibitors; HEK-293 ATXN2-luciferase reporter, luminescence, 24 h; 360,000 compounds, 0.72% hits; further: nearly all actives have a fitted effect of over 55% in size
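ATXN2-luciferase reporter cells (luciferase flanked by upstream and downstream ATXN2 gene portions) were treated 24 h at 37 °C with compounds at up to 57 uM. SteadyGlo luminescence gave expression; GF-AFC fluorescence gave viability.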
TGFb SMAD3 inh = inhibitors of TGF-b signaling; HepG2 CAGA-GFP TGF-b/SMAD3 reporter, GFP fluorescence, 18 h; TGF-beta stimulated, 500 pg/mL final; 410,000 compounds, 1.2% hits; Potency, µM (top dose mostly 46.1 µM), usual class: inhibitors; further: nearly all actives have a fitted effect of over 65% in size
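HEPG2 CAGA-GFP reporter cells (1000/well, DMEM with 1% FBS) received compounds, then recombinant TGF-beta at 500 pg/mL final for 18 hours at 37 degrees C. Per-cell GFP summed per well was normalised to unstimulated and stimulated DMSO controls before curve fitting.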
DRD3 agonist = D3 dopamine receptor (human) agonism; D3R DiscoveRx beta-arrestin cells, luminescence, 90 min; max activation, %; 410,000 compounds, 0.58% hits; P35462; in the data active means max activation above about 30%
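Agonist mode: compounds and dopamine controls were applied to plated cells for 90 min at 37 degrees C after an overnight attachment at 1500 cells/well. Luminescent read-out followed 30 - 60 minutes at room temperature with DiscoveRx detection reagent.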
Each line names hits and unclear results; the compound was inactive in the other large screens; ! = a repeat was not active. Sampled rows, rich in hits. Any-hit rate of the full collection: about 4.8%. Unless noted, the call rests on the fitted dose curve; in most records, active means well fitted curve in the direction sought with a large enough effect; inconclusive means small, poorly fitted or top-dose-only effect, or another doubt; inactive means no such curve, though single readings can be large; an effect the other way counts as inactive or inconclusive.

COc1ccc(S(=O)(=O)c2cnc(SCC(=O)Nc3cc(F)ccc3C)[nH]c2=O)cc1Cl	none (no result: D3 antag)
Cc1ccccc1-n1cc(CNC(=O)CN2Cc3ccccc3OC(C)C2)cn1 (configuration not stated)	none (no result: HepG2 tox, D3 antag, ATXN2 expr inh, TGFb SMAD3 inh, DRD3 agonist)
Cc1onc(-c2ccccc2)c1C(=O)N[C@@H]1C(=O)N2[C@@H](C(=O)O)C(C)(C)S[C@@H]12	none (no result: HepG2 tox, D3 antag, TGFb SMAD3 inh, DRD3 agonist)
Cc1ccc(NC(=O)CSc2nnc(-c3ccco3)c(-c3ccco3)n2)cc1	D3 antag -60
Cc1onc(-c2ccccc2)c1CNS(=O)(=O)c1ccccc1	HepG2 tox 11µM
COc1ccc(CNC(=O)C2CCCN(c3nnc(C)c4c(C)n(-c5ccc(C)cc5)nc34)C2)cc1 (configuration not stated)	ATXN viability inconclusive, TGFb SMAD3 inh inconclusive (no result: D3 antag)
Cc1ccc(O)c(-c2n[nH]c3c2C(c2ccccc2F)N(Cc2ccco2)C3=O)c1 (configuration not stated)	HepG2 tox 11µM, ATXN2 expr inh inconclusive, TGFb SMAD3 inh inconclusive (no result: ATXN viability, D3 antag)
COc1ccccc1/C=C/C=N/n1c(-c2ccccc2)n[nH]c1=S	none
COc1ccc(S(=O)(=O)N2CCCCCC2)cc1NC(=O)CN(C)Cc1ccc2c(c1)OCO2	D3 antag -68
Cc1ccc(CCNC(=O)c2cn(C)c3ccc(S(=O)(=O)N(C)C4CCCCC4)cc3c2=O)cc1	none (no result: D3 antag)
Cc1cc(Cl)ccc1OCC(=O)Nc1cccc(-c2nc3ccccc3o2)c1	none (no result: ATXN viability, D3 antag, ATXN2 expr inh, DRD3 agonist)
O=C(NC[C@@H]1CCCN2CCCC[C@H]12)c1cnn(-c2nccc(-c3ccco3)n2)c1C1CC1	none (no result: HepG2 tox, D3 antag, ATXN2 expr inh, TGFb SMAD3 inh, DRD3 agonist)
Nc1ncn([C@@H]2O[C@H](CO)[C@@H](O)[C@H]2O)c(=O)n1	ATXN2 expr inh 6.3µM!, TGFb SMAD3 inh 11µM
c1ccc(N2CCN(CC3CCCCC3)CC2)cc1	D3 antag -75
CCOc1ccc(CCN2C(=O)C(=O)N([C@@H](CC(C)C)CN3CCC[C@H]3CN3C(=O)C(=O)NC[C@@H]3CC(C)C)C[C@@H]2Cc2ccccc2)cc1	ATXN viability inconclusive, ATXN2 expr inh inconclusive (no result: HepG2 tox, TGFb SMAD3 inh)
CC(C)Oc1ccc(C(CCN)C2CCCCC2)cc1 (configuration not stated)	HepG2 tox 11µM, D3 antag inconclusive, ATXN2 expr inh inconclusive, TGFb SMAD3 inh inconclusive (no result: ATXN viability)
CCC1Nc2ncnc(N3CCN(c4ccccn4)CC3)c2N(Cc2ccc(Cl)cc2)C1=O (configuration not stated)	D3 antag -104
O=C(c1cc2ccccc2o1)N1CCN(C/C=C/c2ccccc2)CC1	D3 antag -78, TGFb SMAD3 inh inconclusive
COC(=O)c1[nH]c2ccc(Cl)cc2c1NC(=O)CCN1CCN(C2CCCCC2)CC1	ATXN viability inconclusive
Cc1ccc(C(=O)O)cc1N=Cc1cc(Br)cc(Br)c1O	D3 antag -120, TGFb SMAD3 inh inconclusive
Cc1ncc(CN2CCN(Cc3ccccc3)C(CCO)C2)s1 (configuration not stated)	none
CC1=NC(=O)C(N=Nc2ccccc2C(=O)O)N1c1ccccc1 (configuration not stated)	ATXN viability inconclusive, DRD3 agonist 32
O=c1cnc2ccccc2n1Cc1ccc(Br)cc1	none
COc1ccc(-c2nc3ccccc3o2)cc1NC(=O)COc1ccc(C)cc1	none (no result: ATXN viability, D3 antag, ATXN2 expr inh, DRD3 agonist)
Brc1ccc[n+](CCc2ccccc2)c1	none (no result: ATXN viability, D3 antag, ATXN2 expr inh, DRD3 agonist)
O=C(c1cccs1)N1CCN(Cc2ccccc2)CC1	none
O=[N+]([O-])c1cccc(OCCCN2CCC(Cc3ccccc3)CC2)c1	D3 antag -101.3, TGFb SMAD3 inh inconclusive
C[C@@H]1CN([C@@H](C)CO)C(=O)Cc2cc(NC(=O)Nc3cccc4ccccc34)ccc2O[C@@H]1CN(C)Cc1ccc(C(F)(F)F)cc1	ATXN viability inconclusive, D3 antag -61, TGFb SMAD3 inh inconclusive
COc1ccc(CN2COc3ccc4c(C)cc(=O)oc4c3C2)cc1	none (no result: ATXN viability, D3 antag)
CC1=NN(C(=O)c2ccc(Br)cc2)C(O)(C(F)(F)OC(F)(F)F)C1 (configuration not stated)	TGFb SMAD3 inh 16µM
O=C(CCl)Nc1cccc(Oc2ccccc2)c1	ATXN2 expr inh 9.5µM, TGFb SMAD3 inh 8.9µM (no result: ATXN viability)
CCOc1ccc2c(c1)-c1c(ssc1=S)C(C)(C)N2	D3 antag -74
OC1(c2ccccc2)CCNCC1	none (no result: HepG2 tox, D3 antag, TGFb SMAD3 inh, DRD3 agonist)
COc1ccccc1N1CCN(CC(C)N(C(=O)C2CCCCC2)c2ccccn2)CC1 (configuration not stated)	D3 antag -70
Fc1ccc(-n2cc(CNCCc3ccccn3)c(-c3ccccc3Cl)n2)cc1	D3 antag -86
Cc1cccc(/C=C2\Sc3ccc(C(=O)N4CCCCC4)cc3N(C)C2=O)c1	ATXN viability inconclusive, TGFb SMAD3 inh inconclusive (no result: ATXN2 expr inh)
COc1cccc(NC(=O)/C=C/c2ccc(S(=O)(=O)N3CCOCC3)cc2)c1	ATXN2 expr inh 22µM
Fc1ccccc1-c1ccc(/C=N/Nc2nc3ccccc3[nH]2)o1	TGFb SMAD3 inh 13µM (no result: ATXN2 expr inh)
COc1cc(OC)nc(-n2ncc(Br)c(Br)c2=O)n1	HepG2 tox 11.2µM, D3 antag -85.7, ATXN2 expr inh inconclusive, TGFb SMAD3 inh 3.55µM (no result: ATXN viability)
CCc1nc2ccc(C(=O)N3CCN(S(=O)(=O)CC)CC3)cn2c1N(CCC(C)C)CCN(C)C	none
Cc1cc(Cl)ccc1NC(=O)CCS(=O)(=O)c1ccc2c(c1)CC(C)N2C(=O)C1CC1 (configuration not stated)	TGFb SMAD3 inh inconclusive (no result: ATXN viability, D3 antag, ATXN2 expr inh)
CC(=O)Nc1ccc(C(=O)N/N=C/c2cc(Br)cc(Br)c2O)cc1	ATXN2 expr inh 25µM, TGFb SMAD3 inh inconclusive
CCN(CC)c1ccc(NC(=O)c2cnc3c(-c4ccccc4)c(C)nn3c2C)c(C)c1	none (no result: D3 antag)
COc1ccc(NC(=O)c2cc(S(=O)(=O)N3CCCCC3)cn2C)cc1Cl	TGFb SMAD3 inh inconclusive, DRD3 agonist 49 (no result: D3 antag)
O=c1c2cc(F)ccc2[nH]c(=S)n1CCCN1CCOCC1	none
CCc1nc2ccc(C(=O)N3CCN(c4ccccc4)CC3)cn2c1N(C)CCCc1ccccc1	HepG2 tox 16µM, ATXN viability inconclusive, TGFb SMAD3 inh inconclusive
CC(Cc1cccc(C(F)(F)F)c1)NCCOC(=O)c1ccccc1 (configuration not stated)	D3 antag -99
C/C=C1\COC(C(=O)NCc2ccncc2)(C(F)(F)F)C=C1C=C1CCCCC1 (configuration not stated)	TGFb SMAD3 inh 10µM
CCc1ccccc1NC(=O)Cc1c(C(=O)O)[nH]c2ccc(Cl)cc12	none (no result: D3 antag)
O=C(C1CCCN(S(=O)(=O)c2cccc3nsnc23)C1)N1CCN(c2ccccc2Cl)CC1 (configuration not stated)	TGFb SMAD3 inh 14.1µM (no result: D3 antag)
CCOC(=O)CCCCCC(=O)Nc1ccc2c(c1)CC(=O)N([C@H](C)CO)C[C@@H](C)[C@H](CN(C)Cc1ccc3c(c1)OCO3)O2	none
C=CCn1c(=O)n([C@@H]2O[C@H](CO)[C@@H](O)[C@H]2O)c2nc(N)[nH]c(=O)c21	none (no result: HepG2 tox, D3 antag, TGFb SMAD3 inh)
S=C(c1cn(CCOc2ccccc2)c2ccccc12)N1CCCC1	TGFb SMAD3 inh inconclusive
CC(C(=O)c1ccccc1)[n+]1cccc(Br)c1 (configuration not stated)	D3 antag -71
N#CC1=C2SCN(Cc3ccco3)CN2C(=O)CC1c1c(F)cccc1Cl (configuration not stated)	none
CCOc1ccc(C(=O)NCc2nc3cccnc3n2Cc2cccc(OC)c2)cc1	none (no result: ATXN viability, D3 antag, ATXN2 expr inh)
